The panel holds about 83,000 compounds, 20% with a hit somewhere; the sample as a whole holds those more often.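 Plates (96-well) were seeded with cells, treated with compound at one concentration, and incubated for 48 hours before percent growth was determined.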 Values without a mark were called inactive. The source made the active and inactive calls. Rule for the calls: active = growth percent below 10; inactive = the rest.

Some test systems named below: NCI-H23 lung; NCI-H226 lung; NCI-H322M lung; HOP-62 NSCLC; NCI-H460 lung; NCI-H522 lung; A549/ATCC NSCLC; 786-0 renal; COLO 205 colon; DU-145 prostate; K-562 leukemia; MALME-3M melanoma; MDA-MB-231 breast; RXF 393 renal; SF-268 CNS; SF-295 CNS; SF-539 CNS; UACC-257 melanoma; M14 melanoma.
What all share (test): NCI-60 one-dose screen, 48 h (100 = growth as untreated, 0 = no growth, -100 = all killed)
Common to all, as to conditions: 10 µM unless noted

`CCCCCCNC(=O)Oc1ccc(/C(=C(/CC)Cc2ccccc2)c2ccc(OCCN(CC)CC)cc2)cc1`: the growth with NCI-H23 lung is 88%; in the experiment with NCI-H226 lung, 89.3%; with NCI-H322M lung, 87.5%; in the experiment on HOP-62 NSCLC, 88.8%; with NCI-H460 lung it was -41.3% (active); with NCI-H522 lung, 74.5%. The growth with A549/ATCC NSCLC was 56.2%; in the experiment on 786-0 renal, 63.7%; with COLO 205 colon, -48.6% (active); in the experiment on DU-145 prostate, 80.8%; in the experiment with K-562 leukemia it was -11.6% (active); in the experiment on MALME-3M melanoma, 17.4%. Moreover, the growth in the experiment with MDA-MB-231 breast was 67.5%; in the experiment on RXF 393 renal, 60.2%; in the experiment on SF-268 CNS, 76.5%; with SF-295 CNS, 102%; with SF-539 CNS, 86.1%; in the experiment on UACC-257 melanoma it was 86%. Further, the growth with M14 melanoma was 39.4%.

As to `CC(=O)[C@@H]1CC[C@]2(C(N)=O)CC[C@]3(C)[C@H](CC[C@@H]4[C@@]5(C)CCC(=O)C(C)(C)[C@@H]5CC[C@]43C)[C@@H]12`, the growth in the experiment with NCI-H23 lung was 95.1%; in the experiment on NCI-H226 lung, 102%; in the experiment on NCI-H322M lung it was 99.3%; with HOP-62 NSCLC, 92%; in the experiment on NCI-H460 lung, 101%; with NCI-H522 lung, 87.2%. The growth with A549/ATCC NSCLC is 96.3%; in the experiment with 786-0 renal, 89.6%; with DU-145 prostate, 105%; in the experiment on K-562 leukemia, 88.4%; with MALME-3M melanoma it was 112%; in the experiment on MDA-MB-231 breast, 95.8%. Besides, the growth was 109% in the experiment with RXF 393 renal; 95.4% with SF-268 CNS; 93.8% with SF-295 CNS; 99.5% in the experiment on SF-539 CNS; 93.6% in the experiment on UACC-257 melanoma; 93.4% in the experiment on M14 melanoma.

On to `CC1(C)[C@H](O)CC[C@]2(C)[C@@H]1CC[C@@]13C[C@@H](CC[C@H]12)[C@@](O)(CO)C3`, for which the growth in the experiment on NCI-H23 lung is 105%; in the experiment with NCI-H226 lung it was 99.7%; with NCI-H322M lung, 113%; with HOP-62 NSCLC it was 103%; in the experiment with NCI-H460 lung it was 104%; in the experiment with NCI-H522 lung, 92.1%. Besides, the growth in the experiment on A549/ATCC NSCLC is 107%; with 786-0 renal it was -45% (active); in the experiment on COLO 205 colon it was 119%; in the experiment on DU-145 prostate, 117%; in the experiment on K-562 leukemia, 104%; in the experiment on MALME-3M melanoma it was 111%. In addition, the growth is 114% in the experiment with MDA-MB-231 breast; 108% with SF-268 CNS; 103% with SF-295 CNS; 106% with SF-539 CNS; 107% in the experiment on UACC-257 melanoma; -30.7% (active) with M14 melanoma.

For the compound `O=C(Nc1ccccc1)Oc1ccccc1-c1ccccc1`, the growth in the experiment on NCI-H23 lung was 97.7%; in the experiment on NCI-H226 lung, 93.3%; with NCI-H322M lung, 105%; in the experiment with HOP-62 NSCLC, 74.9%; in the experiment on NCI-H460 lung, 99.7%; in the experiment on NCI-H522 lung, 83.7%. The growth in the experiment with A549/ATCC NSCLC is 73.8%; in the experiment on 786-0 renal it was 93.5%; in the experiment with COLO 205 colon, 96%; with DU-145 prostate it was 105%; in the experiment with MALME-3M melanoma, 95%; in the experiment on MDA-MB-231 breast, 109%. Also, the growth in the experiment with SF-268 CNS is 96.2%; with SF-295 CNS, 97.4%; in the experiment on SF-539 CNS it was 105%; with UACC-257 melanoma it was 80.8%; in the experiment with M14 melanoma, 85.2%.

Consider `O=C(Nc1ccc(F)cc1)c1c(NC(=O)C(F)(F)F)sc2c1CCCCC2`, for which the growth in the experiment on NCI-H23 lung is -5.63% (active); in the experiment with NCI-H226 lung it was -6.78% (active); in the experiment with NCI-H322M lung it was 11%; in the experiment with HOP-62 NSCLC, -23.5% (active); with NCI-H460 lung it was 2.16% (active); in the experiment on NCI-H522 lung it was 2.42% (active). Also, the growth in the experiment with A549/ATCC NSCLC is 5.88% (active); in the experiment on 786-0 renal, -10.4% (active); with COLO 205 colon, -18.6% (active); in the experiment with DU-145 prostate, 16.9%; in the experiment on K-562 leukemia it was 6.57% (active); with MALME-3M melanoma it was -21.1% (active). The growth with MDA-MB-231 breast was -20.4% (active); in the experiment on SF-268 CNS, 4.27% (active); in the experiment with SF-295 CNS, -42.4% (active); in the experiment with SF-539 CNS, -0.67% (active); with UACC-257 melanoma, -23.9% (active); in the experiment with M14 melanoma it was -3.37% (active).

Turning to `Nc1ncc(C#Cc2cncc(NC(=O)c3cccc(C(F)(F)F)c3)c2)c2cccnc12`, the growth in the experiment on NCI-H23 lung is 30.4%; with NCI-H226 lung it was 39.2%; with NCI-H322M lung it was 81%; with HOP-62 NSCLC, 52.8%; in the experiment with NCI-H460 lung it was 12.3%; in the experiment on NCI-H522 lung, 67.2%. The growth in the experiment on A549/ATCC NSCLC is 31.8%; in the experiment with 786-0 renal it was 63.9%; in the experiment with COLO 205 colon, 47%; in the experiment on DU-145 prostate, 43.7%; in the experiment on K-562 leukemia, 7.45% (active); in the experiment on MALME-3M melanoma, -6.22% (active). Moreover, the growth with MDA-MB-231 breast was 36%; with SF-268 CNS, 58.4%; in the experiment on SF-295 CNS, 61.2%; in the experiment with SF-539 CNS, 43.8%; with UACC-257 melanoma it was 71.7%; with M14 melanoma, 18.2%.

`COC(=O)N[C@H]1CCc2cc(OC)c(OC)c(OC)c2-c2ccc(SC)c(=O)cc21`: the growth in the experiment with NCI-H23 lung is 23.3%; with NCI-H226 lung, -3.52% (active); with NCI-H322M lung, 29.8%; with HOP-62 NSCLC, 23.4%; in the experiment with NCI-H460 lung, 2.04% (active); in the experiment on NCI-H522 lung, -17.9% (active). Besides, the growth is 14.1% in the experiment on 786-0 renal; -18.6% (active) in the experiment with COLO 205 colon; 1.4% (active) in the experiment on DU-145 prostate; 9.06% (active) in the experiment with K-562 leukemia; 37.3% in the experiment with MALME-3M melanoma; -22.3% (active) with MDA-MB-231 breast. The growth with RXF 393 renal is 22.5%; in the experiment with SF-268 CNS, 15.9%; with SF-295 CNS, 7.65% (active); in the experiment on SF-539 CNS, -27.6% (active); in the experiment with UACC-257 melanoma, 59.4%; in the experiment with M14 melanoma it was 3.18% (active).

As to `Cc1c(C2=CCCCC2)c2ccccn2c1C(=O)c1cccc(S(=O)(=O)N2CCOCC2)c1`, the growth is 75.6% in the experiment on NCI-H23 lung; 93.2% in the experiment with NCI-H226 lung; 80.7% with NCI-H322M lung; 70% in the experiment with HOP-62 NSCLC; 92.7% in the experiment on NCI-H460 lung; 68.1% in the experiment on NCI-H522 lung. Also, the growth was 69.4% in the experiment with A549/ATCC NSCLC; 51% with 786-0 renal; 102% in the experiment on COLO 205 colon; 98.3% in the experiment on DU-145 prostate; 57.4% with K-562 leukemia; 73.5% in the experiment with MALME-3M melanoma. Also, the growth with MDA-MB-231 breast is 92%; in the experiment with SF-268 CNS, 75%; in the experiment on SF-295 CNS it was 34.6%; in the experiment on SF-539 CNS, 97.2%; in the experiment on UACC-257 melanoma it was 86.8%; with M14 melanoma, 61.9%.

The values are drawn from PubChem BioAssay (NCI).
